ChEMBL document CHEMBL4513146, “CO-ADD screening of Karazin Kharkiv National University (Ukraine) compounds”
Results with a measured potency or affinity are listed apart.

Experiments:
Klebsiella pneumoniae = settings: Concentration 32 ug.mL-1;; ASSAY_TEST Inhibition of Bacterial Growth; detection method Absorption (OD600); MEDIA CAMHB; plate type 384well; NBS; CORNING #3640; time 18 hr
Candida albicans = settings: Concentration 32 ug.mL-1; ASSAY_TEST Inhibition of Fungal Growth; detection method Absorption (OD530)
Cryptococcus neoformans = settings: Concentration 32 ug.mL-1; ASSAY_TEST Inhibition of Fungal Growth; detection method Resazurin; Absorption (OD600-OD570); plate type 384well; NBS; CORNING #3640

Compound: Cc1nnc2ccc(S(=O)(=O)N(Cc3cccc(F)c3)c3cccc(F)c3)cn12
- Inhibition (Klebsiella pneumoniae): 2.6%
- Inhibition (Candida albicans): 1.95%
- Inhibition (Cryptococcus neoformans): -8.19%

Compound: O=C(Cn1nc2ccc(-c3ccc(Cl)cc3)nn2c1=O)Nc1ccccc1
- Inhibition (Klebsiella pneumoniae): 1.21%
- Inhibition (Candida albicans): 1.7%
- Inhibition (Cryptococcus neoformans): -12.99%

Compound: COc1ccc(C)cc1NC(=O)CSc1nc2ccccc2n2cnnc12
- Inhibition (Klebsiella pneumoniae): 9.24%
- Inhibition (Candida albicans): 2.39%
- Inhibition (Cryptococcus neoformans): -3.58%

Compound: CC(C)c1ccc(N(Cc2ccccc2F)S(=O)(=O)c2cccn3cnnc23)cc1
- Inhibition (Klebsiella pneumoniae): 6.21%
- Inhibition (Candida albicans): -0.83%
- Inhibition (Cryptococcus neoformans): -6.6%

Compound: COc1cc(NC(=O)CSc2nnc3c(=O)n(-c4ccc(C)c(C)c4)ccn23)cc(OC)c1
- Inhibition (Klebsiella pneumoniae): 2.77%
- Inhibition (Candida albicans): 1.66%
- Inhibition (Cryptococcus neoformans): -9.37%

Compound: Cc1ccc(NC(=O)Cn2nc3c(SCc4ccccc4)nccn3c2=O)cc1C
- Inhibition (Klebsiella pneumoniae): 8.81%
- Inhibition (Candida albicans): 15.8%
- Inhibition (Cryptococcus neoformans): -18.48%

Compound: CCCc1nnc2c(=O)n(CC(=O)Nc3ccc(C(C)=O)cc3)c3ccccc3n12
- Inhibition (Klebsiella pneumoniae): 3.81%
- Inhibition (Candida albicans): -1.78%
- Inhibition (Cryptococcus neoformans): -9.17%

Compound: Cc1cccc(C)c1NC(=O)Cn1c(=O)c2nnc(C(C)C)n2c2ccccc21
- Inhibition (Klebsiella pneumoniae): 1.46%
- Inhibition (Candida albicans): 4.52%
- Inhibition (Cryptococcus neoformans): -19.69%

Compound: O=S(=O)(c1ccc2nncn2c1)N(Cc1ccccc1F)c1ccc2c(c1)OCO2
- Inhibition (Klebsiella pneumoniae): 9.89%
- Inhibition (Candida albicans): 1.66%
- Inhibition (Cryptococcus neoformans): -6.91%

Compound: NC(=O)Cn1nc2n(CCC(=O)NC3CCCCC3)c(=O)c3ccccc3n2c1=O
- Inhibition (Klebsiella pneumoniae): 14.53%
- Inhibition (Candida albicans): 0.47%
- Inhibition (Cryptococcus neoformans): -26.54%

Compound: COc1ccc(-c2cc3c4nnc(SCC(=O)NCc5ccccc5)n4ccn3n2)cc1
- Inhibition (Klebsiella pneumoniae): -10.83%
- Inhibition (Candida albicans): 19.83%
- Inhibition (Cryptococcus neoformans): -19.87%

Compound: Cc1ccc(-c2cc3c4nn(CC(=O)Nc5ccccc5F)c(=O)n4ccn3n2)cc1C
- Inhibition (Klebsiella pneumoniae): 6.53%
- Inhibition (Candida albicans): -0.75%
- Inhibition (Cryptococcus neoformans): -15.58%

Compound: Cc1ccc(Nc2cc(C)n3c(=O)n(Cc4cc(=O)n5ccccc5n4)nc3n2)cc1F
- Inhibition (Klebsiella pneumoniae): 9.15%
- Inhibition (Candida albicans): -0.76%
- Inhibition (Cryptococcus neoformans): -5.54%

Compound: O=C(Cn1nc2c(Sc3ccccc3)nccn2c1=O)Nc1ccc2c(c1)OCCO2
- Inhibition (Klebsiella pneumoniae): 12.02%
- Inhibition (Candida albicans): -0.06%
- Inhibition (Cryptococcus neoformans): -3.83%

Compound: CCCCc1ccc(NC(=O)Cn2nc3c(SC4CCCCC4)nccn3c2=O)cc1
- Inhibition (Klebsiella pneumoniae): 1.99%
- Inhibition (Candida albicans): 20.8%
- Inhibition (Cryptococcus neoformans): -5.76%

Compound: CCc1nnc2ccc(S(=O)(=O)N(Cc3cccc(OC)c3)c3ccc(F)cc3)cn12
- Inhibition (Klebsiella pneumoniae): 3.57%
- Inhibition (Candida albicans): 1.64%
- Inhibition (Cryptococcus neoformans): -8.65%

Compound: Cc1cc2nn(CC(=O)Nc3ccc(F)cc3F)c(=O)n2c(Nc2ccc(F)c(C)c2)n1
- Inhibition (Klebsiella pneumoniae): 11.68%
- Inhibition (Candida albicans): 11.92%
- Inhibition (Cryptococcus neoformans): -8.52%

Compound: COc1cccc(-n2ccn3c(SCc4cccc(C)c4)nnc3c2=O)c1
- Inhibition (Klebsiella pneumoniae): 11.77%
- Inhibition (Candida albicans): 3.62%
- Inhibition (Cryptococcus neoformans): -12.18%

Compound: Cc1ccc2c(c1)N(C(=O)Cn1nc3ccc(S(=O)(=O)C(C)(C)C)nn3c1=O)CCO2
- Inhibition (Klebsiella pneumoniae): 13.78%
- Inhibition (Candida albicans): 0.51%
- Inhibition (Cryptococcus neoformans): -14.77%

Compound: COc1ccc(-c2cc3c4nnc(SCC(=O)NCc5ccc(Cl)cc5)n4ccn3n2)cc1
- Inhibition (Klebsiella pneumoniae): 6.35%
- Inhibition (Candida albicans): -0.75%
- Inhibition (Cryptococcus neoformans): -28.86%

Compound: Cc1nnc2c(SCC(=O)N3CCN(c4ccccc4F)CC3)nc3ccccc3n12
- Inhibition (Klebsiella pneumoniae): 10.03%
- Inhibition (Candida albicans): 8.32%
- Inhibition (Cryptococcus neoformans): -3.27%

Compound: Cc1ccc(-c2cc3c4nn(CC(=O)Nc5ccccc5C)c(=O)n4ccn3n2)cc1C
- Inhibition (Klebsiella pneumoniae): 7.72%
- Inhibition (Candida albicans): 19.26%
- Inhibition (Cryptococcus neoformans): -10.57%

Compound: COc1ccc(C)cc1NC(=O)Cn1nc2c3cc(-c4ccc(Cl)cc4)nn3ccn2c1=O
- Inhibition (Klebsiella pneumoniae): 15.75%
- Inhibition (Candida albicans): -1.06%
- Inhibition (Cryptococcus neoformans): -27.09%

Compound: COc1ccc(NC(=O)Cn2c(=O)c3nnc(C(C)C)n3c3ccccc32)cc1
- Inhibition (Klebsiella pneumoniae): 10.47%
- Inhibition (Candida albicans): 4.15%
- Inhibition (Cryptococcus neoformans): -13.18%

Compound: COc1ccc(C(=O)CSc2nnc3c(=O)n(-c4ccc(F)c(F)c4)ccn23)cc1OC
- Inhibition (Klebsiella pneumoniae): 11.04%
- Inhibition (Candida albicans): 3.34%
- Inhibition (Cryptococcus neoformans): -3.67%

Compound: Cc1ccc(NC(=O)CSc2nc3ccccc3n3c(C(C)C)nnc23)cc1Cl
- Inhibition (Klebsiella pneumoniae): 1.48%
- Inhibition (Candida albicans): -0.39%
- Inhibition (Cryptococcus neoformans): -22.27%

Compound: COc1cccc(-n2ccn3c(SCC(=O)c4ccc(OC)c(OC)c4)nnc3c2=O)c1
- Inhibition (Klebsiella pneumoniae): 7.59%
- Inhibition (Candida albicans): 4.83%
- Inhibition (Cryptococcus neoformans): -8.41%

Compound: C=Cc1ccc(CSc2nnc3c(=O)n(-c4cccc(OC)c4)ccn23)cc1
- Inhibition (Klebsiella pneumoniae): 9.99%
- Inhibition (Candida albicans): 4.25%
- Inhibition (Cryptococcus neoformans): -2.41%

Compound: CCc1nnc2c(S(=O)(=O)N(Cc3cc(F)cc(F)c3)c3ccc(F)cc3)cccn12
- Inhibition (Klebsiella pneumoniae): -0.25%
- Inhibition (Candida albicans): 4.45%
- Inhibition (Cryptococcus neoformans): -8.28%

Compound: O=C(Cn1nc2nc(Nc3ccc(F)cc3)ccn2c1=O)NCc1ccc(F)cc1Cl
- Inhibition (Klebsiella pneumoniae): 11.65%
- Inhibition (Candida albicans): 1.62%
- Inhibition (Cryptococcus neoformans): -8.71%

Compound: Cc1ccc(-c2cc3c4nnc(CCC(=O)NCCCc5ccccc5)n4ccn3n2)cc1C
- Inhibition (Klebsiella pneumoniae): 12.56%
- Inhibition (Candida albicans): -0.09%
- Inhibition (Cryptococcus neoformans): -29.9%

Compound: COc1ccccc1NC(=O)Cn1nc2n(CCCOC(C)C)c(=O)c3ccccc3n2c1=O
- Inhibition (Klebsiella pneumoniae): 12.77%
- Inhibition (Candida albicans): 2.2%
- Inhibition (Cryptococcus neoformans): -35.55%

Compound: Cc1ccc(Oc2nccn3c(=O)n(CC(=O)Nc4ccc(Br)cc4F)nc23)cc1
- Inhibition (Klebsiella pneumoniae): 2.41%
- Inhibition (Candida albicans): 2.18%
- Inhibition (Cryptococcus neoformans): -6.11%

Compound: COc1ccc(N(Cc2cccc(C)c2)S(=O)(=O)c2ccc3nncn3c2)cc1
- Inhibition (Klebsiella pneumoniae): -1.75%
- Inhibition (Candida albicans): 4.35%
- Inhibition (Cryptococcus neoformans): -8.71%

Compound: O=C(CSc1nnc2c(=O)n(-c3ccccc3)ccn12)Nc1cccc(Cl)c1
- Inhibition (Klebsiella pneumoniae): 1.21%
- Inhibition (Candida albicans): -0.19%
- Inhibition (Cryptococcus neoformans): -20.21%

Compound: O=C(CSc1nnc2c3cc(-c4ccc(F)cc4)nn3ccn12)Nc1ccccc1C(F)(F)F
- Inhibition (Klebsiella pneumoniae): -6.96%
- Inhibition (Candida albicans): 5.14%
- Inhibition (Cryptococcus neoformans): -18.14%

Compound: Cc1cccc(NC(=O)Cn2c(=O)c3nnc(C(C)C)n3c3ccccc32)c1
- Inhibition (Klebsiella pneumoniae): 2.46%
- Inhibition (Candida albicans): 0.3%
- Inhibition (Cryptococcus neoformans): -17.48%

Compound: COc1cc(NC(=O)Cn2nc3ccc(C(=O)NCc4ccccc4)cn3c2=O)cc(OC)c1OC
- Inhibition (Klebsiella pneumoniae): 1.38%
- Inhibition (Candida albicans): 5.58%
- Inhibition (Cryptococcus neoformans): -8.4%

Compound: C=Cc1ccc(CN(c2ccc(Cl)cc2)S(=O)(=O)c2cccn3c(C)nnc23)cc1
- Inhibition (Klebsiella pneumoniae): 7.52%
- Inhibition (Candida albicans): 0.36%
- Inhibition (Cryptococcus neoformans): -8.75%

Compound: O=c1c2sccc2n2c(SCc3cccc(C(F)(F)F)c3)nnc2n1Cc1cccs1
- Inhibition (Klebsiella pneumoniae): 1.3%
- Inhibition (Candida albicans): 16.7%
- Inhibition (Cryptococcus neoformans): -17.87%

Compound: Cc1ccc(NC(=O)Cn2nc3ccc(-c4ccc(Cl)cc4)nn3c2=O)cc1F
- Inhibition (Klebsiella pneumoniae): 2.59%
- Inhibition (Candida albicans): -1.16%
- Inhibition (Cryptococcus neoformans): -2.55%

Compound: Cc1cc(C)cc(Nc2nc(C)cc3nn(CC(=O)Nc4ccccc4)c(=O)n23)c1
- Inhibition (Klebsiella pneumoniae): 9.53%
- Inhibition (Candida albicans): 4.6%
- Inhibition (Cryptococcus neoformans): -8.58%

Compound: COc1ccc(CN(c2ccc(C(C)C)cc2)S(=O)(=O)c2cccn3cnnc23)cc1
- Inhibition (Klebsiella pneumoniae): 7.8%
- Inhibition (Candida albicans): 1.9%
- Inhibition (Cryptococcus neoformans): -7.62%

Compound: Cc1ccc(NC(=O)Cn2nc3c4cc(-c5ccc(C)c(C)c5)nn4ccn3c2=O)cc1C
- Inhibition (Klebsiella pneumoniae): 4.54%
- Inhibition (Candida albicans): 4.1%
- Inhibition (Cryptococcus neoformans): -9.03%

Compound: O=c1c2sccc2n2c(=O)n(Cc3ccc(F)cc3)nc2n1Cc1cccs1
- Inhibition (Klebsiella pneumoniae): 10.32%
- Inhibition (Candida albicans): 43.23%
- Inhibition (Cryptococcus neoformans): -26.83%

Compound: CCCCOc1ccc(-c2cc3c4nnc(SCC(=O)NCc5ccc(C)cc5)n4ccn3n2)cc1
- Inhibition (Klebsiella pneumoniae): 3.76%
- Inhibition (Candida albicans): 12.04%
- Inhibition (Cryptococcus neoformans): -14.64%

Compound: COc1cc(NC(=O)Cn2nc3c(N4CCCC(C)C4)nccn3c2=O)cc(OC)c1 (stereo not drawn)
- Inhibition (Klebsiella pneumoniae): 5.76%
- Inhibition (Candida albicans): 3.21%
- Inhibition (Cryptococcus neoformans): -46.51%

Compound: Cc1ccc(Cl)cc1NC(=O)Cn1nc2c(SC3CCCCC3)nccn2c1=O
- Inhibition (Klebsiella pneumoniae): 10.4%
- Inhibition (Candida albicans): -0.14%
- Inhibition (Cryptococcus neoformans): -28.24%

Compound: Cc1ccc(-n2ccn3c(=O)n(Cc4ccc(Cl)cc4)nc3c2=O)cc1C
- Inhibition (Klebsiella pneumoniae): 1.49%
- Inhibition (Candida albicans): 0.66%
- Inhibition (Cryptococcus neoformans): -5.42%

Compound: O=c1c2sccc2n2c(=O)n(Cc3cccc(Cl)c3)nc2n1Cc1cccs1
- Inhibition (Klebsiella pneumoniae): 3.75%
- Inhibition (Candida albicans): 61.44%
- Inhibition (Cryptococcus neoformans): -14.34%

Compound: Cc1nnc2c(=O)n(CC(=O)Nc3cccc(Br)c3)c3ccccc3n12
- Inhibition (Klebsiella pneumoniae): 7.61%
- Inhibition (Candida albicans): -0.15%
- Inhibition (Cryptococcus neoformans): -11.02%

Compound: Cc1cc(C)c(NC(=O)Cn2nc3c4cc(-c5ccc(F)cc5)nn4ccn3c2=O)c(C)c1
- Inhibition (Klebsiella pneumoniae): 17.22%
- Inhibition (Candida albicans): 18.72%
- Inhibition (Cryptococcus neoformans): -19.36%

Compound: COc1ccc(C(=O)CSc2nnc3c(=O)n(-c4ccc(F)cc4)ccn23)cc1
- Inhibition (Klebsiella pneumoniae): 10.95%
- Inhibition (Candida albicans): 4.42%
- Inhibition (Cryptococcus neoformans): -10%

Compound: O=C(Cn1nc2c3cc(-c4ccc(Cl)cc4)nn3ccn2c1=O)Nc1ccc2c(c1)OCO2
- Inhibition (Klebsiella pneumoniae): 13.7%
- Inhibition (Candida albicans): -0.02%
- Inhibition (Cryptococcus neoformans): -18.97%

Compound: Cc1ccc(Nc2cc(C)n3c(=O)n(CCOc4ccc(F)cc4)nc3n2)cc1
- Inhibition (Klebsiella pneumoniae): 19.26%
- Inhibition (Candida albicans): 2.38%
- Inhibition (Cryptococcus neoformans): -10.19%

Compound: CC(C)CCn1c(=O)c2sccc2n2c(=O)n(Cc3ccccc3Cl)nc12
- Inhibition (Klebsiella pneumoniae): 16.14%
- Inhibition (Candida albicans): -1.94%
- Inhibition (Cryptococcus neoformans): -23.98%

Compound: CC(C)c1nnc2c(=O)n(CC(=O)Nc3ccccc3)c3ccccc3n12
- Inhibition (Klebsiella pneumoniae): 14.31%
- Inhibition (Candida albicans): 3.67%
- Inhibition (Cryptococcus neoformans): -25.44%

Compound: CCc1ccccc1NC(=O)Cn1c(=O)c2nnc(C(C)C)n2c2ccccc21
- Inhibition (Klebsiella pneumoniae): -2.33%
- Inhibition (Candida albicans): 1.4%
- Inhibition (Cryptococcus neoformans): -16.86%

Compound: CC(C)Cc1ccc(S(=O)(=O)Nc2ccc3nncn3n2)cc1
- Inhibition (Klebsiella pneumoniae): 8.3%
- Inhibition (Candida albicans): 1.38%
- Inhibition (Cryptococcus neoformans): -3.84%

Compound: COc1cccc(CN(c2ccc(F)c(F)c2)S(=O)(=O)c2ccc3nncn3c2)c1
- Inhibition (Klebsiella pneumoniae): 0.45%
- Inhibition (Candida albicans): 4.56%
- Inhibition (Cryptococcus neoformans): -8.9%

Compound: CCCCN(CC)c1ccc2nnc(CCc3nc(-c4ccc(Br)cc4)no3)n2n1
- Inhibition (Klebsiella pneumoniae): 10.38%
- Inhibition (Candida albicans): 6.33%
- Inhibition (Cryptococcus neoformans): -10.77%
